Test results: PubChem BioAssay AID1619 (SRMLSC, 2009)
In all, about 220,000 compounds went through this assay and about 830 (0.38%) were called active.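 How the source made its calls: active means compound inhibiting the enzyme by more than half at any dose during confirmatory dose-response retesting; inconclusive means strong single-dose inhibitors picked by rank but not retested; inactive means the rest.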 These entries were drawn from the full list. Results with a measured potency or affinity are listed apart.

molecular target: Leucine aminopeptidase (Plasmodium falciparum (isolate 3D7)) (UniProt Q8IL11); assay: P. falciparum M17LAP inhibitors, primary screen, biochemical, fluorogenic H-Leu-NHMec substrate, 1536-well (AID 1619); conditions: recombinant M17LAP, H-Leu-NHMec fluorogenic kinetic assay; at 30 µM; hits give high values;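 further: plate controls were full reaction with DMSO carrier for no effect and no enzyme background for full effect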
Sequence (Q8IL11 whole entry, looked up): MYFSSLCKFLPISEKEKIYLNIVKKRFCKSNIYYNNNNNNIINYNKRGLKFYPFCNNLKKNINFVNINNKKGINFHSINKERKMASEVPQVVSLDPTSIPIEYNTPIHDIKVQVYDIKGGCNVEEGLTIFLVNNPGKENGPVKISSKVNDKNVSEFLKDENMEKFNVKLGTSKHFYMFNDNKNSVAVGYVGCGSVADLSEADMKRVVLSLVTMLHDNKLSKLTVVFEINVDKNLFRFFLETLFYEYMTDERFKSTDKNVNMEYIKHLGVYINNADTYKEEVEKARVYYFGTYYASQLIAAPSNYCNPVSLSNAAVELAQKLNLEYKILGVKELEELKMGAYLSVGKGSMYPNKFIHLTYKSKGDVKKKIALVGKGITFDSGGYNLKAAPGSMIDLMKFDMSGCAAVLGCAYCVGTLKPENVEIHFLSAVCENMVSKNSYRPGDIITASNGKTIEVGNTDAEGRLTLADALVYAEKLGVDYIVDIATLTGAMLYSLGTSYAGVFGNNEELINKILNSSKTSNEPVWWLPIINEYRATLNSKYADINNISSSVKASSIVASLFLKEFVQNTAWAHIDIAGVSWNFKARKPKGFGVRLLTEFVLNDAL

inhibition, inactive:
NC(=O)c1cccc(CC(=O)c2ccccc2)c1 -5.22%
O=C(Cc1ccccc1)c1c[nH]c(C(=O)O)c1 -7.97%
O=c1[nH]nc(N/N=C/c2ccccc2OC(F)F)c(=O)[nH]1 3.73%
Cc1cccc(C)c1NC(=O)CCCSc1nc2ccccc2s1 2.06%
CC(=O)Nc1scc(C)c1-c1nc2ccccc2s1 -9.4%
Cc1csc(NC(=O)CSCC(=O)O)c1-c1nc2ccccc2s1 1.7%
O=C(O)CCC(=O)Nc1nc2ccccc2s1 16.1%
O=C(NNC(=S)Nc1ccc(Br)cc1Cl)c1ccncc1 21.5%
CCOC(=O)c1ccc(NC(=O)C2CCCN(S(=O)(=O)c3cnc[nH]3)C2)cc1 (stereo not given) -0.78%
COc1ccc(CN2CCN(C(C)C)C(CCO)C2)cc1Cn1cncn1 (stereo not given) 1.4%
COc1ccc(N2CCN(CCCNC(=O)C3CCC(CNc4nc(=S)[nH]c5ccccc45)CC3)CC2)cc1 (stereo not given) 10.8%
COc1ccccc1N(CC(=O)NCCC1=CCCCC1)S(=O)(=O)c1ccccc1 -1.31%
CC1CN(C2CCN(C(=O)c3ccccc3)CC2)CC(C)O1 (stereo not given) 6.07%
O=C(c1ccccc1F)N(Cc1ccc2c(c1)OCO2)Cc1cc2cc3c(cc2n2nnnc12)OCO3 3.97%
CCN(CC)C(=O)CSc1nc2c(sc(=S)n2-c2ccccc2)c(=O)[nH]1 12%
CCOC(=O)CSc1nc2c(sc(=S)n2-c2ccc(OCC)cc2)c(=O)[nH]1 14.5%
CCOC(=O)c1sc(=S)n(-c2ccccc2)c1N 6.93%
CCOc1ccc(-n2c(=S)sc3c(=O)[nH]c(SCC(=O)C(C)(C)C)nc32)cc1 37%
CCOC(=O)CSc1nc2c(sc(=S)n2Cc2ccco2)c(=O)n1-c1ccccc1 6.2%
CCCN(CCC)C(=O)CSc1nc2c(sc(=S)n2-c2ccc(OCC)cc2)c(=O)[nH]1 30.1%
CCN(CC)C(=O)CSc1nc2c(sc(=S)n2Cc2ccco2)c(=O)n1-c1ccccc1 8.29%
O=S(=O)(c1cc(Cl)cc(Cl)c1)N1CCCC1c1nc2ccccc2s1 (stereo not given) -5.02%
O=C(COc1ncnc2sccc12)Nc1ccc2c(c1)OCCO2 34.8%
COc1ccccc1CNC(=O)COc1ccccc1OC 3.35%
Cc1cccc(NC(=O)Nc2ccc3c(c2)N(C)C(=O)CS3)n1 3.25%
O=c1c2c(-c3ccc(Cl)cc3)csc2ncn1/N=C/c1cccc([N+](=O)[O-])c1O -4.46%
Cc1ccc(N2NC(C)(c3cccs3)NC2=S)cc1 (stereo not given) -1.38%
COc1cc(NC(=O)c2nccnc2N)cc(C(=O)Nc2cccc(C(F)(F)F)c2)c1 -5.13%
O=C(O)c1ccc(Cn2cc(C(F)(F)F)ccc2=O)cc1 -4.03%
O=C(CC1Sc2ccccc2NC1=O)Nc1cccnc1 (stereo not given) 5.83%
O=C(CC1Sc2ccccc2NC1=O)Nc1cccc(-c2nnc3n2CCCCC3)c1 (stereo not given) 3%
O=C(O)c1ccc(NC(=O)C2(c3ccccc3)CCCC2)cc1 3.99%
Fc1cccc2sc(Nc3nc4c(F)cccc4s3)nc12 16.7%
COC(=O)Nc1sc2c(c1C(N)=O)CCC(C)C2 (stereo not given) 26.4%
CC1CCc2c(sc(NC(=O)C3c4ccccc4Oc4ccccc43)c2C(N)=O)C1 (stereo not given) 8.46%
COc1ccc2nc(Nc3sc4c(c3C(N)=O)CCCC4)sc2c1 8.22%
CC(=O)c1ccc(Nc2ccc(-c3ccccc3F)nn2)cc1 28.4%
COC(=O)c1ccccc1NC(=O)C(C)c1ccc([N+](=O)[O-])cc1 (stereo not given) -0.59%
N#C/C(C(=O)NCc1ccccc1)=C1/N=C(NC(=O)c2cccs2)c2ccccc21 5.68%
CCOC(=O)C1=C(C)N=C2SCCC(=O)N2[C@@H]1c1cccs1 3.63%
NC(=O)CC(NC(=O)Cc1cccc2ccccc12)c1ccc(NC2CCC2)c([N+](=O)[O-])c1 (stereo not given) 15%
COC(=O)c1cn(C(=O)c2cccc(C)c2)c2ccccc12 1.71%
O=C(Cc1ccccc1)NNC(=S)NC(=O)c1cccnc1 13.8%
Cc1cccc(C(=O)NC(=S)NNC(=O)COc2ccc(Cl)cc2)c1 8.45%
Cc1cccc(C(=O)NC(=S)NNC(=O)c2ccc(Cl)cc2)c1 86.2%
Cc1cccc(C(=O)NC(=S)Nc2ccccc2C(=O)O)c1 3.36%
O=C(NC(=S)NNC(=O)c1ccccc1F)c1cccnc1 5.36%
O=C(NNC(=S)NC(=O)c1cccnc1)c1ccc(Cl)cc1 71.2%
Cc1cccc(NC(=S)NNC(=O)Cc2ccccc2)c1 15.6%
Cc1ccc(C(=O)NC(=S)NNC(=O)COc2ccccc2C)cc1 -0.9%
O=C(O)c1ccc2c(c1)SC1=NS(=O)(=O)CCN12 -2.18%
CCN1CCN(C(=O)CSc2cc(=O)n(CC)c3ccccc23)CC1 4.46%
CCC(C)NC(=O)CS(=O)Cc1nc(-c2ccccc2C)oc1C (stereo not given) 2.41%
Cn1c(N)c(C(=O)c2ccc(F)cc2F)c(=O)n(C)c1=O 5.53%
COC(=O)[C@H](Cc1ccccc1)NC(=O)O[C@H]1C(=O)c2ccc(OC)cc2O[C@@H]1c1ccc2c(c1)OCO2 -10.7%
CCCOC(=O)c1ccc(NC(=O)C2C3CCC(C3)C2C(=O)O)cc1 (stereo not given) 43.4%
O=C(O)Cc1ccc(NC(=O)C2CC=CCC2C(=O)O)cc1 (stereo not given) 11.1%
CC(=O)Nc1ccc(NC(=O)[C@@H]2CCCC[C@@H]2C(=O)O)cc1 -3.15%
CN(C(=O)c1ccc(NC(=O)C2CC=CCC2C(=O)O)cc1)c1ccccc1 (stereo not given) 45.1%
O=C(O)C1CCCCC1C(=O)Nc1ccc(-c2ccccc2)cc1 (stereo not given) 6.02%
COC(=O)c1ccc(NC(=O)C2C3CCC(C3)C2C(=O)O)cc1 (stereo not given) 39%
CC(=O)Nc1ccc(NC(=O)C2CCCCC2C(=O)O)cc1 (stereo not given) 8.65%
O=C(O)[C@H]1CCCC[C@H]1C(=O)Nc1ccc(Nc2ccccc2)cc1 54.9%
O=C(O)CCSCCCN1C(=O)c2cccc3cccc(c23)C1=O 8.08%
CCCc1cc(=O)[nH]c(SCC(=O)Nc2cc(C)on2)n1 3.41%
Cc1ccc(C2CC(C(F)(F)F)n3nc(C(=O)Nc4c(C)n(C)n(-c5ccccc5)c4=O)cc3N2)cc1 (stereo not given) 2.06%
COc1ccc(NC(=O)c2ccc(-n3c(C)ccc3C)cc2)c(OC)c1 4.59%
Cc1nc(C)c(-c2csc(Nc3ccc(F)cc3)n2)s1 -0.33%
Cc1ccc(Oc2ncc(-c3ccc(Cl)cc3)cn2)cc1 -3.58%
CCOC(=O)N1CCN(c2cc(N)c([N+](=O)[O-])cc2F)CC1 -0.96%
Cc1ccc(C(=O)Nc2ccn(Cc3ccc(F)cc3)n2)o1 2%
COc1ccc(C(=O)Nc2cccc(C(=O)NCc3ccccc3)c2)cc1 3.07%
Oc1ccc(C(c2nnnn2CCc2ccccc2)N2CCN(c3nc4ccccc4s3)CC2)cc1 (stereo not given) 3.87%
CCOC(=O)NCc1ccc(Cl)c(Cl)c1 -9.33%
CC(C)(C)OC(=O)CN1C(=O)C(Sc2n[nH]c(-c3ccccc3)n2)CCc2ccccc21 (stereo not given) 3.43%
CCSc1nc(N)nc(-c2cccs2)c1C#N 5.48%
CN(Cc1ccccc1)Cc1nc2c([nH]1)c(=O)[nH]c(=O)n2C -7.23%
CC(NC(=O)c1cccnc1)C(c1cccs1)N1CCN(C)CC1 (stereo not given) 0.81%
CN(C1CCCCC1)S(=O)(=O)c1ccc(NC(=O)C2CCCCC2C(=O)O)cc1 (stereo not given) 44%
O=C(O)Cc1ccc(NC(=O)C2CCCCC2C(=O)O)cc1 (stereo not given) 19%
CCOC(=O)N1CCN(C(=O)c2ccc(CS(=O)(=O)c3c(Cl)cccc3Cl)o2)CC1 3.87%
CCCCOc1ccc(C(=O)OCC(=O)Nc2cc(C)on2)cc1 2.23%
CCOC(=O)c1c(CSCc2ccccc2)oc2ccc(O)c(CN(C)C)c12 -2.1%
Cc1ccc2c(=O)[nH]c(Cc3ccccc3C(=O)O)nc2c1 2.27%
Cc1ccc(N/N=C2/CCCNC2=O)cc1 40.4%
Cc1ccc(NN=C2c3ccccc3-c3ccccc32)cc1 5.01%
Cc1ccc(N(CC(O)CN2C(=O)NC(C)(C)C2=O)S(=O)(=O)c2ccc(C)cc2)cc1 (stereo not given) -16.4%
Fc1ccc(N/N=C/c2ccncc2)c(F)c1 -6.64%
O=C(O)c1ccc(N/N=C/c2ccc(-c3ccccc3)cc2)cc1 2.22%
O=C(O)c1ccc(/C=N/Nc2cccc(C(F)(F)F)c2)cc1 16.4%
Cc1ccc(/C=N/Nc2ccc(Cl)c(C(=O)O)c2)s1 49.5%
CC(C)(C)c1ccc(/C=N/Nc2cccc(C(=O)O)c2)cc1 12.1%
Cc1ccc(/C=N/Nc2cccc(C(=O)O)c2)s1 53.6%
O=C(O)c1ccc(/C=N/NC(=O)c2ccc(F)cc2)cc1 7.3%
O=C(O)c1ccc(N/N=C/c2ccc(F)c(F)c2)cc1 50.5%
